About 420 (0.68%) of roughly 62,000 compounds were called active. Only a selection was taken, and actives are over-represented in it overall. Values without a mark were called inactive.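 How the source made its calls: active means inhibition above the mean of all tested compounds plus 3 SD (cut at about 43% in these data); inactive means the rest.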
These compounds were tested against 5-hydroxytryptamine receptor 1A (Homo sapiens) (UniProt P08908) (assay: human 5-HT1a receptor antagonists, primary screen, cell-based, CHO, Ga15 NFAT-bla reporter (AID 612;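 further: receptor stimulated by 5-CT agonist at 100 nM near EC80; beta-lactamase reporter measured by ratiometric fluorescence of a cleavable substrate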)). Conditions: CHO 5-HT1a Ga15 NFAT-bla reporter, antagonist mode; at 10 µM; active compounds read high.
Sequence of 5-hydroxytryptamine receptor 1A (Homo sapiens) (P08908 whole entry, looked up): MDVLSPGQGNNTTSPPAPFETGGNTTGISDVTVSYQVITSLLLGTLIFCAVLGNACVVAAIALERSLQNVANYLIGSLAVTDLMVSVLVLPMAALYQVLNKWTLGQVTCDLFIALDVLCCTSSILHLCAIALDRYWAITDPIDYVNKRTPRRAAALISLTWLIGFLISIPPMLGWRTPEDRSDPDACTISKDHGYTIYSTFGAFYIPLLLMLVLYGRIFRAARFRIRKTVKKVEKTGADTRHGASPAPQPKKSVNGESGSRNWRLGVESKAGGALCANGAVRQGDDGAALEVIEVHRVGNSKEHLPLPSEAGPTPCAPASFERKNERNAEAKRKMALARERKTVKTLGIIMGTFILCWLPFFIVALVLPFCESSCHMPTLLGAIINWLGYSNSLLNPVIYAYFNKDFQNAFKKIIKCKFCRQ
`CCOC(=O)N1CCC(Nc2c(NCCN3CCN(c4cccc(Cl)c4)CC3)c(=O)c2=O)CC1` showed an inhibition of 1.9%. Work on `COc1ccc(NC(=O)c2cccc(NC(=O)c3ccco3)c2)c(OC)c1` yielded an inhibition of 5.2%. In the case of `COc1ccc(N2C(=O)C3CCCN3C2c2cccs2)cc1` (configuration not stated), the inhibition is reported as 19.9%. Work on `CCn1c(CSc2nncn2-c2ccc(OC)cc2)nc2cc(S(=O)(=O)N(C)C)ccc21` yielded an inhibition of 0.4%. With `CC(=NC1CCN(Cc2ccccc2)CC1)c1c(O)[nH]c(=O)[nH]c1=O` the inhibition was -6.7%. `CCOc1ccc(-c2cn(S(=O)(=O)c3cccc4nsnc34)nc2N)cc1` gave an inhibition of 11.8%. Work on `O=C(CCn1c(=O)[nH]c2ccccc2c1=O)NCCCN1CCN(c2cccc(Cl)c2)CC1` yielded an inhibition of 37.1%. Work on `CC(C)NS(=O)(=O)c1ccc(CCC(=O)N2CCOCC2)cc1` yielded an inhibition of -10.5%. For `CCN1CCN(c2c(Cl)cccc2NC(=O)c2ccc(Br)o2)CC1`, the inhibition was 63.5% (active). Compound `Cc1ccc(C(=O)Nc2nnc(-c3cccs3)s2)cc1C` has an inhibition of -13.8%. `CCCCNC(=O)c1ccccc1NC(=O)c1ccccc1N(C)S(C)(=O)=O` gave an inhibition of -13.1%. Compound `Cc1ccc2c(C(=O)CN3CCCC3)c(C)[nH]c2c1` has an inhibition of 14.4%. For `CCOc1ccc(N(CC(=O)NCc2ccc(OC)cc2)S(=O)(=O)c2c(C)noc2C)cc1`, the inhibition was 3.7%. `Cc1cccc(NC(=O)c2ccccc2NC(=O)C(C)(C)C)n1` showed an inhibition of 1.6%. Work on `Cc1ccccc1Nc1nc(N)nc(CN2CCN(c3ccccn3)CC2)n1` yielded an inhibition of 2%. `CCOC(=O)C1(Cc2ccc(O)cc2)NC(c2ccccc2F)C2C(=O)N(C)C(=O)C21` (configuration not stated) was tested, and the inhibition was 6.2%. With `CCOC(=O)c1ccc(NC(=O)CSc2ncccn2)cc1` the inhibition was -16.8%. Compound `COC(=O)c1ccc(/C=N\n2c(C)nnc2C)cc1` has an inhibition of 0.3%. Work on `C=CCSc1nnc(Cn2c(=O)sc3ccccc32)n1C` yielded an inhibition of -0.5%. `C=CCNc1nnc(C)c2ccccc12` gave an inhibition of 0.9%. `COCCOC(=O)C1=C(C)N=c2s/c(=C\c3cccs3)c(=O)n2C1c1cccs1` (configuration not stated) gave an inhibition of 6.2%. Work on `Cc1ccc(C(c2nnnn2C(C)(C)C)N2CCc3ccccc3C2)cc1` (configuration not stated) yielded an inhibition of -4.5%. `O=C(C1=C(O)C(=O)N(c2ncccn2)C1c1cccs1)c1ccco1` (configuration not stated) was tested, and the inhibition was 11.8%. For `COc1ccc(OC)c(C(=O)CSc2nnc(-c3cccs3)o2)c1`, the inhibition was -4.9%. For `CCOC(=O)C1CCCN(C(=O)CN(c2ccc(OC)cc2)S(=O)(=O)c2c(C)noc2C)C1` (configuration not stated), the inhibition was -9.3%. With `CCOC(=O)CSc1nnc(CNC(=O)c2ccco2)n1-c1ccc(F)cc1` the inhibition was 5.9%. Compound `COc1ccccc1NC(=O)CSc1nc2sc(C)c(C)c2c(=O)n1Cc1ccco1` has an inhibition of 19.2%. `O=C(Nc1cc(C(F)(F)F)ccc1Cl)c1cc(C2CC2)on1` was tested, and the inhibition was 2.5%. With `Cc1ccc(-n2c(Cc3cccs3)nnc2SCC(=O)OC(C)C)cc1` the inhibition was 8.6%. `O=C(CCCn1c(SCC(=O)c2ccc(F)cc2)nc2ccccc2c1=O)NCc1ccco1` gave an inhibition of 7.8%. In the case of `CCn1c(=O)cc(OCC(=O)NCCCN2CCN(c3cccc(Cl)c3)CC2)c2ccccc21`, the inhibition is reported as 50.4% (active). `Cn1nc(-c2ccc(N3CCOCC3)c(NC(=O)c3ccccc3)c2)c2ccccc2c1=O` showed an inhibition of 26.6%. Work on `CCCC(=O)Nc1c(O)c2ccccc2[nH]c1=O` yielded an inhibition of 0.3%. With `O=C(O)c1cscn1` the inhibition was -20.4%. For `O=C(CSc1nnc(-c2cnccn2)n1Cc1ccco1)c1ccc(Cl)c(Cl)c1`, the inhibition was 9.1%. `COc1cccc(NC(=O)Nc2nnc(N3CCCCC3C)s2)c1` (configuration not stated) gave an inhibition of 35.8%. For `O=C(NCc1ccc2c(c1)OCO2)C1CCCN(S(=O)(=O)c2cccs2)C1` (configuration not stated), the inhibition was -2.9%. For `COc1ccc(S(=O)(=O)N2CCOCC2)cc1C(=O)Nc1nc2ccccc2s1`, the inhibition was -17.7%. With `CCOC(=O)c1cnc(-n2nc(C)cc2C)nc1Nc1cccc(C(C)=O)c1` the inhibition was 12.1%. `CCCc1nc(SCC(=O)Nc2ccccc2OC)c2c(=O)n(C)c(=O)n(C)c2n1` showed an inhibition of 10.8%. Compound `COc1ccc(-c2ccc(Nc3ccc(S(=O)(=O)N4CCCC4)cc3)nn2)cc1OC` has an inhibition of -0.9%. `CCOC(=O)C1CCN(Cc2coc3ccc(Cl)cc3c2=O)CC1` showed an inhibition of 5%. With `COc1ccccc1-n1nnnc1S(=O)(=O)Cc1ccc(Cl)cc1` the inhibition was 82.7% (active). Compound `CC1Cc2ccccc2N1C(=O)CSc1nnc(-c2ccc(S(=O)(=O)N3CCCCC3)cc2)o1` (configuration not stated) has an inhibition of 1.4%. In the case of `N#CC1=C(N)C(C#N)(C#N)[C@H](c2ccsc2)[C@H]2COCC=C12`, the inhibition is reported as -8.8%. For `Cc1ccc(C(=O)NC2CCN(C(=O)N3CCOCC3)CC2)cc1`, the inhibition was -11.8%. In the case of `Cc1cc(NC(=O)CCC(=O)N(c2cccc(F)c2)C(C(=O)NC2CCCC2)c2ccncc2)no1` (configuration not stated), the inhibition is reported as -3.5%. `CN(CCC#N)c1ncnc2scc(-c3ccccc3)c12` gave an inhibition of 11.5%. Compound `CN(CCCNC(=O)CN1C(=O)CC(C)(C)S(=O)(=O)c2ccccc21)C1CCCCC1` has an inhibition of -7.9%. For `CC1CCCC(C)N1CCCNC(=O)c1cc2c(=O)n(C)c3ccccc3c2n1C` (configuration not stated), the inhibition was 1.7%. For `COc1ccc(CCN(C)CCN2C(=O)c3ccccc3C2=O)cc1OC`, the inhibition was -14.2%. Work on `COCCn1nnnc1C(c1cc2ccc(OC)cc2[nH]c1=O)N1CCc2ccccc2C1` (configuration not stated) yielded an inhibition of 1.8%. With `COc1ccc(N2CCN(C3CC(=O)N(c4ccc5c(c4)OCCO5)C3=O)CC2)cc1` (configuration not stated) the inhibition was -12.3%. Compound `CC1(C)C(=O)C2(CCCCC2)C(=O)OC1c1cccs1` (configuration not stated) has an inhibition of -2.8%. `Cc1cnc(NC(=O)CSc2nnc(-c3ccc(Cl)cc3Cl)n2N)s1` showed an inhibition of -1.4%. Work on `Nc1nonc1-c1nc2ccccc2n1CCC(=O)O` yielded an inhibition of -21.2%. `Cn1c(C(=O)NCCc2ccsc2)cc2c(=O)n(C)c3ccccc3c21` showed an inhibition of -3.6%. For `CS(=O)(=O)c1ccc2nc(NC(=O)C3C4C=CC(C4)C3C(=O)O)sc2c1` (configuration not stated), the inhibition was -0.7%. In the case of `CC(=O)C1C(c2cccc(Oc3ccccc3)c2)NC(=O)NC1(O)C(F)(F)F` (configuration not stated), the inhibition is reported as -16.2%. Work on `COc1ccc(OC)c(S(=O)(=O)N(C)CC(=O)N2CCN(c3ccccc3)CC2)c1` yielded an inhibition of -11.1%. Compound `Cc1ccc2nc(NC(=O)C3CCN(S(=O)(=O)c4ccc5c(c4)oc(=O)n5C)CC3)sc2c1` has an inhibition of 1.8%. For `Cc1ccc(-c2noc(CN3CCN(Cc4ccccc4)CC3)n2)cc1`, the inhibition was -3.3%. For `COc1cc(OC)c(NC(=O)c2ccc(Br)o2)cc1Cl`, the inhibition was 5.1%. `CC(C)CCNC(=O)CN(C(=O)Cn1nnc(-c2ccc(F)cc2)n1)C1CCCC1` was tested, and the inhibition was 9.5%. With `CC(c1cccnc1)N(CCN(C)C)C(=O)Nc1ccc(Cl)c(Cl)c1` (configuration not stated) the inhibition was 3.9%. Compound `CCCC(=O)NC(C)C(c1cccs1)N1CCN(c2ccccc2)CC1` (configuration not stated) has an inhibition of 16.9%. Work on `COC(=O)c1ccc(CSc2nncn2C)cc1` yielded an inhibition of -0.1%. Work on `CCN1CCN(Cc2c(O)ccc3c(=O)c(-c4ccc(OC)c(OC)c4)c(C(F)(F)F)oc23)CC1` yielded an inhibition of 4.3%. Work on `Cc1cc(C(=O)OCC(=O)c2c(N)n(C)c(=O)n(C)c2=O)c(C)o1` yielded an inhibition of -7.9%. In the case of `CN1CCN(C(=O)C2C3C=CC(C3)C2C(=O)O)CC1` (configuration not stated), the inhibition is reported as -4%. Work on `CN=C1SC(C(=O)O)CC(=O)N1C` (configuration not stated) yielded an inhibition of 3.6%. `CCCCn1c(SCC(=O)N2CCC(C(=O)OCC)CC2)nc2cc(S(N)(=O)=O)ccc21` gave an inhibition of 5.5%. `CCOC(=O)CSc1nc2c(sc(=S)n2CCc2ccccc2)c(=O)n1Cc1ccco1` was tested, and the inhibition was 58.2% (active). Compound `C=CCn1c(SCn2nnc3ccccc3c2=O)nnc1-c1ccc(Cl)cc1` has an inhibition of -2.8%. In the case of `CC(=O)c1ccc(Oc2cc(C)nc(-n3nc(C)cc3C)n2)cc1`, the inhibition is reported as 45.2% (active). With `CCOc1cc(/C=N/n2cnnc2)c(Br)cc1O` the inhibition was -8.1%. `CC(=O)c1c(N)n(C)c(=O)n(C)c1=O` gave an inhibition of 1.2%. With `O=C(O)CCN1C(=O)CC2(CCCCC2)C1=O` the inhibition was 6.3%. `CCOc1ccc2[nH]c(=O)c(C(c3nnnn3CCOC)N3CCOCC3)cc2c1` (configuration not stated) showed an inhibition of -1.9%. Work on `c1csc(-c2cn3c(n2)SCC3)c1` yielded an inhibition of 5.5%. `COc1ccc(OC)c(C(c2nnnn2C(C)(C)C)N2CCc3ccccc3C2)c1` (configuration not stated) was tested, and the inhibition was 48.2% (active). `COC(=O)Cc1c(C)c2ccc(OCC(=O)NCc3ccc4c(c3)OCO4)cc2oc1=O` showed an inhibition of 12.5%. With `CN(C)/C=C1\C=C(c2ccccc2)OC1=O` the inhibition was -8.2%. For `O=C(CCc1ccccc1)Nc1cccc(-c2nnc(-c3ccco3)o2)c1`, the inhibition was 10%. `COc1cc(Cl)c(S(=O)(=O)n2cnc(C)c2)cc1Cl` was tested, and the inhibition was -7.5%. `COc1ccc(CNC(=O)C2CCN(S(=O)(=O)N3CCOCC3)CC2)cc1` gave an inhibition of 5.7%. `C/C(=N\O)C1(C)N(O)C(C)(C)C(c2ccc(Br)cc2)=[N+]1[O-]` (configuration not stated) showed an inhibition of -14.2%. In the case of `CCSC1(SCC)N=C(N)C2(C#N)C(c3ccccc3)NC(C)=CC12C#N` (configuration not stated), the inhibition is reported as 1.4%. Compound `C/C(=C\C(=O)c1ccc(Br)cc1)N1CCCCC1` has an inhibition of 0.5%. `c1csc(-c2nc(-c3ccncc3)no2)c1` showed an inhibition of -12.8%. `O=S(=O)(c1ccc(Sc2nnc3ccccn23)nc1)N1CCOCC1` gave an inhibition of -7.8%. With `Nc1ccc(-c2nnc(-c3ccc(-c4ccccc4)cc3)o2)cc1` the inhibition was 62.6% (active). For `COCCOC(=O)C1=C(C)NC(=O)CC1c1cc2c(cc1Br)OCO2` (configuration not stated), the inhibition was 3.2%. With `O=C(Cn1cnc2c(nnn2Cc2ccc(F)cc2)c1=O)NCc1ccc2c(c1)OCO2` the inhibition was 2%. For `O=S(=O)(NCc1ccccn1)c1ccc(F)cc1`, the inhibition was -4.1%. Work on `O=C(CSc1nnc(Cn2cnc3ccccc32)o1)c1ccccc1` yielded an inhibition of -8.1%. For `COc1ncnc2sc3c(c12)CCCC3`, the inhibition was 10.5%.
